PubChem BioAssay (EPA / NIEHS)
Activity calls are given as the source filed them. Rule for the calls: active = hit-call score of the fitted dose curve at least 0.9, where 1 is the maximum; inactive = score below 0.9.

Read-out: DNA damage-inducible transcript 3 (DDIT3), DDIT3 (gene 1649)
Test: LTEA_HepaRG_DDIT3: Life Technologies and Expression Analysis (LTEA) Assay for DNA damage-inducible transcript 3 (DDIT3) using HepaRG (AID 2283488)
Settings: mRNA level, 48 h; actives raise or lower the signal
Protocol: LTEA_HepaRG is a cell based, multiplexed-readout assay that uses HepaRG, a human liver cell line, with measurements taken at 48 hours after chemical dosing on a 96-well plate.LTEA_HepaRG_DDIT3 is one of 102 assay component(s) measured in the LTEA HepaRG cell culture assay. It is a marker of Oxidative Stress.Data from the assay component LTEA_HepaRG_DDIT3 was analyzed into 1 endpoint. This assay endpoint, LTEA_HepaRG_DDIT3, was analyzed with bidirectional fitting relative to DMSO as the negative control and baseline of activity. Using a type of inducible reporter, measures of mRNA induction for gain or loss-of-signal activity can be used to understand regulation of transcription factor activity. To generalize the intended target to other relatable targets, this assay endpoint is annotated to the dna binding intended target family, where the subfamily is basic leucine zipper.
A total of 1060 chemcials from the ToxCast library were tested in eight-point concentration-response experiments. Cell culture and cytotoxicity assays were conducted at Thermo Fisher Scientific's Custom Services facility (Madison, WI). A single lot of human HepaRG cells (Thermo Fisher Scientific, Frederick, MD) was used for the cell culture experiments. 96-well format collagen type I coated plates of human HepaRG cells were prepared using established methods. Briefly, cryopreserved HepaRG cells were thawed, plated at a density of approximately 100,000 cells/well in HepaRG Thaw, Plate, and General Purpose media (HPRG770, Thermo Fisher Scientific), and incubated for 48 hours. 0.5% DMSO was selected as vehicle control to balance the requisite need of DMSO in HepaRG cultures to maintain differentiation (for example, baseline metabolism, proportions of hepatocytes vs. cholangiocytes), while enabling further hepatic receptor pathway activation (for example, PXR and CAR) in response to chemical exposure. 48 hours after plating, the culture medium was replaced with HepaRG Serum-Free Incudtion Media. Cells were exposed to each test chemical in duplicate and maintained in CO2 incubators for another 48 hours. Chemical plates were thawed to room temperature and 200x concentrations of treatment groups were prepared. 8-point conentration-reponse curves were made with the highest exposure at 100 uM, followed by half-log dilutions, all in 0.5% DMSO. Each test plate contained variouse controls, induction positive controls (1mM phenobarbital), cytotoxicity positive controls ([…] aflatoxin B1), vehicle controls (0.5% DMSO), and total lysis controls (0.5% DMSO). Cell morphology images were taken using an Essen IncuCyte FLR automated microscope, with six 96-well plates imaged in about 24 minutes. Images were captured and exported and JPEG files. Spent culture media was transfered to black-well plates for the LDH assay, and remaining media was sorted at -80 C for later use. Cells were treated with RLT buffer and frozen until shipped for gene expression analysis. Total RNA was isolated from the cell suspension in 75 uL of Buffer RLT (Qiagen, Germantown, MD 20874) by Quintiles/Expression Analysis (Durham, NC) using a custom isolation procedure. Total RNA from each plate well was transferred to a preamplification plate. Fluidigm's 96.96 Dynamic ArrayTM (Fluidigm, Amsterdam, the Netherlands) technology was used for gene expression analyses by quantitative reverse transcription polymerase chain reaction (qRT-PCR, performed by Quintiles/Expression Analysis, Durham, NC)89. Standard TaqManTM Assays (Applied Biosystems/ThermoFisher Scientific, Foster City, CA) were used to assess the expression of 93 genes selected based on their selectivity and sensitivity to important hepatic receptors known to be modulated by environmental chemicals; importance in human hepatocyte functionality; and hepatotoxicity. […]

SMILES	outcome	AC50
NCCO	inactive	
CCCCCCCCCCCCCCCC	inactive	
Cc1c(C(=O)O)c(O)cc2c1C(=O)c1c(O)c([C@@H]3O[C@H](CO)[C@@H](O)[C@H](O)[C@H]3O)c(O)c(O)c1C2=O	inactive	
COCCOCCOC		1.38 µM (active)
CCOc1ccc2c(c1)C(C)=CC(C)(C)N2	inactive	
COC(=O)c1ccc(O)cc1	inactive	
CC(=O)Oc1ccccc1C(=O)O	inactive	
CNCc1cc(F)ccc1Oc1ccc(Cl)c(Cl)c1		77 µM (active)
C[C@]12C=CC(=O)C=C1CC[C@@H]1[C@@H]2C(=O)C[C@@]2(C)[C@H]1CC[C@]2(O)C(=O)CO	inactive	
CC1(C)NC(=O)NC1=O	inactive	
OC[C@@H](O)[C@@H](O)[C@H](O)[C@H](O)CO	inactive	
CC(CO)OC(C)CO (stereo not given) (tested in a mixture with another compound)	inactive	
C=CCc1ccc(O)c(OC)c1	inactive	
Nc1ccccc1N	inactive	
NC(=O)Cn1c(=O)cc(CCN2CCN(c3nccc4sccc34)CC2)c2ccc(F)cc21		65.2 µM (active)
Cc1ccc(C)c(C)c1	inactive	
Cc1ccc2ncccc2c1	inactive	
CNC(=O)[C@H]1O[C@@H](n2cnc3c(NCc4cc(Cl)ccc4OCc4cc(C)no4)ncnc32)[C@H](O)[C@@H]1N	inactive	
COc1cc(C=O)ccc1O	inactive	
COc1ccc(C)cc1N	inactive	

SMILES	outcome	AC50
CCNc1cccc(C)c1	inactive	
C[Si]1(C)O[Si](C)(C)O[Si](C)(C)O[Si](C)(C)O1	inactive	
CCCCCCOCCO	inactive	
CC1(C)CC(N=C=O)CC(C)(CN=C=O)C1 (stereo not given)	inactive	
O=c1[nH]cc(F)c(=O)[nH]1	inactive	
O=C(N[C@@H](Cc1ccccc1)[C@@H](O)C(=O)N1C[C@@H](O)[C@@H](O)C1)c1cc2cc(Cl)ccc2[nH]1		73.1 µM (active)
CCCc1cc(=O)[nH]c(=S)[nH]1	inactive	
CCCCCCCC=O		9.92 µM (active)
CN1CCN(Cc2cc(-c3ccc4[nH]c(=O)oc4c3)co2)[C@@H](c2ccc(F)cc2)C1	inactive	
Nc1ccc(S(=O)(=O)c2ccc(N)cc2)cc1	inactive	
CCCCCC(=O)O	inactive	
FC(F)(F)C(F)(F)C(F)(F)C(F)(F)C(F)(F)C(F)(F)CCI	inactive	
CCCCCCC(=O)OCC	inactive	
CCCCC(CC)COC(=O)CC(C(=O)OCC(CC)CCCC)S(=O)(=O)O (stereo not given)		71.9 µM (active)
CCCCc1ccc2c(n1)[C@@H](c1ccc(OC)cc1C[C@H](C)C(=O)O)[C@H](C(=O)O)[C@H]2c1ccc2c(c1)OCO2	inactive	
Cc1cccc([N+](=O)[O-])c1C	inactive	
Cc1ccc(C(C)C)c(O)c1	inactive	
COc1ccc2c(c1)c(CC(=O)O)c(C)n2C(=O)c1ccc(Cl)cc1	inactive	
CC(C)(C)c1cc(O)c(C(C)(C)C)cc1O		50 µM (active)
CCCCCCCCCCCC(=O)OC	inactive	
